LmPK inh: blocks Leishmania mexicana pyruvate kinase activity. 290,000 compounds, 0.37% hits. Potency, µM (series often up to 57.5 µM), for the others: at the top dose activity change, negative = inhibition, actives largely listed as inhibitors. purified LmPK, Kinase-Glo ATP luminescence, 1 h. Q27686
Target sequence (Q27686 whole entry, looked up): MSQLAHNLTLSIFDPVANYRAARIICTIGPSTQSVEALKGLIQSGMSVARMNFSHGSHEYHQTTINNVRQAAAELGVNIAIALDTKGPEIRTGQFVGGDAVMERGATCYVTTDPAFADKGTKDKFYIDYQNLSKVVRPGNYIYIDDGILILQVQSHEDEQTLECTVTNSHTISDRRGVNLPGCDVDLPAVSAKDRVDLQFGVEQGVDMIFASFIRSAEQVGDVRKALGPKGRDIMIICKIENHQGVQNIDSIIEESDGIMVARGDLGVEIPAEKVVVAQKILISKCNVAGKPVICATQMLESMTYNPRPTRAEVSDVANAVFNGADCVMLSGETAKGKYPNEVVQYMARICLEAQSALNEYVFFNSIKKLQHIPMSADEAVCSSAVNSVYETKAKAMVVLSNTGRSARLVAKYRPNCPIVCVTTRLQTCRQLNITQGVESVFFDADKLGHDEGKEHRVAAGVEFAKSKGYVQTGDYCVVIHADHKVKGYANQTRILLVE
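0.1 nM LmPK, 0.5 mM PEP, 0.1 mM ADP; 50 mM imidazole pH 7.2, 7 mM MgCl2, 50 mM KCl; 1 h RT. Kinase-Glo luminescence readout, normalized to no-enzyme (full inhibition) and uninhibited wells.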
Tb PYK inh: inhibitors of Trypanosoma brucei pyruvate kinase; Potency, µM (series often up to 76.8 µM), for inactives: top-dose activity, negative = inhibition, hits mostly inhibitors; 410,000 compounds, 0.12% hits; TbPYK enzyme, Kinase-Glo Plus ATP luminescence, 45 min; AID 624173; note: nearly all actives have a fitted effect of over 50% in size
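Glycolytic pyruvate kinase of T. brucei was incubated with substrate, test compound and 130 uM ADP for 45 minutes at room temperature. Luminescent Kinase-Glo Plus signal was measured after 10 minutes.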
Sm TGR block: S. mansoni TGR enzyme inhibition | purified TGR, DTNB reduction, TNB absorbance 405 nm | 360,000 compounds, 3% hits | AID 485364 | Potency, µM (highest dose often 114 µM), for inactives: at the highest dose activity change, negative = inhibition, usual class: inhibitors; note: nearly all actives have a fitted effect of over 60% in size
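TGR 20 nM + NADPH 100 uM (dispensed conc.), cpd preinc 15 min RT; start with NADPH (500 uM addition) then DTNB (15 mM addition). Kinetic TNB absorbance, 405 nm filter. Four-parameter Hill fit across titration.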
RE007 growth inh: less growth of the S. pombe RE007 Vpr strain. Potency, µM (highest dose often 92.2 µM), for inactives: at the top dose activity change, negative = less growth, hits mostly inhibitors. S. pombe RE007 Vpr strain, BacTiter-Glo ATP luminescence, 24 h. 360,000 compounds, 0.21% hits; active = well fitted falling curve with a large enough effect; inconclusive = small, poorly fitted or top-dose-only effect; inactive = no such curve, though single readings can be large or run the other way; note: nearly all actives have a fitted effect of over 50% in size
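Fission yeast RE007 carrying one integrated HIV-1 vpr copy, seeded at OD 0.01 in PMG+AL medium with 23 nL pinned compound. Grown 24 h at 30 degrees; viability read by BacTiter-Glo luminescence after 5 min.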
* hit, by the source's call; u = inconclusive; x = no result shown; [ ] = another dose, or the depositor's remark. Most compounds without a hit are left out; they make up all but 3% or so of the library. Unless noted, calls come from the whole dose curve; as a rule, active = well fitted curve in the direction sought with a large enough effect; inconclusive = small, poorly fitted or top-dose-only effect, or another doubt; inactive = no such curve, though single readings can be large; an effect the other way counts as inactive or inconclusive. % is set by controls: 0 for no effect and ±100 for the full control effect; potency is the fitted concentration of half-maximal effect.

SMILES	LmPK inh	Tb PYK inh	Sm TGR block	RE007 growth inh
O=[N+]([O-])c1ccccc1S(=O)c1ccccc1[N+](=O)[O-]	x	-4%	x	3%[18.4 µM]
COc1ccc(/C=C/C(=O)c2cc(Br)ccc2O)cc1OC	-2%	-2%	2%	-7%
CCn1c(C(=O)NCc2cc(Br)ccc2OC)cc2oc3ccccc3c21	x	0%	0%	x
CCCCOC(=O)c1ccc(NC(=O)CSc2nc3c(c(=O)[nH]2)CCCC3)cc1	x	-2%	0%	x
CCOc1ccc(NC(=O)c2cc(S(=O)(=O)N3CCCCCC3)cn2C)cc1	x	-10%	-3%	x
COc1ccc(NC(=S)Nc2cccc(Cl)c2Cl)cc1OC	-1%	-3%	28µM*	-4%
O=C1/C(=C\c2ccc(-c3ccccc3Cl)o2)SC(=S)N1CC1CCCO1 (stereo not drawn)	4%	-2%	-29%	-4%
O=S(=O)(Nc1cc(Sc2cccc3cccnc23)c(O)c2ccccc12)c1ccccc1	-12%	x	3.5µM*	x
Cc1nc2ccccc2n1CCc1nc2c3ccccc3nc(SCc3cccc(F)c3)n2n1	x	1%	5%	x
CCOc1ccc(CNC(=O)C2Cc3ccccc3N2C(=O)CC)cc1OC (stereo not drawn)	x	2%	4%	x
Cc1ccc(Cn2c(=O)n(Cc3ccc(Cl)cc3)c(=O)c3cccnc32)cc1	x	0%	1%	x
O=C(O)COc1ccc2c(c1)O/C(=C\c1ccco1)C2=O	-8%	-22%	22µM*	15%
COc1ccc(CCC(=O)NCc2ccco2)cc1	3%	-19%	56µM*	37%
NC(=O)c1ccccc1N/C=C/C(=O)c1ccc(Cl)cc1Cl	16µM*	-14%	1%	-19%
C[C@]12CC[C@@H]3c4ccc(OC(=O)N(CCCl)CCCl)cc4CC[C@H]3[C@@H]1CC[C@@H]2OP(=O)(O)O	x	-7%	x	x
O=C(/C=C/c1ccco1)Nc1ccccc1C(=O)O	u	u	18µM*	-10%
Cc1cc(C(=O)c2ccccc2)c(NC(=O)CCl)s1	3%	-11%	7.9µM*	-4%
COc1ccc(N2C(=O)CC(n3cnc4ccccc43)C2=O)cc1 (stereo not drawn)	17%	-6%	-22%	3%
CCN(CC)c1ccc(NC(=O)C2COc3ccc(OC)cc3C2)c(C)c1 (stereo not drawn)	x	-10%	-22%	x
O=C1S/C(=C\c2ccc(N3CCOCC3)o2)C(=O)N1c1ccccc1	3%	28µM*	u	-7%
CS(=O)(=O)c1ccc(-c2csc(C(O)c3cccc(Cl)c3)n2)cc1 (stereo not drawn)	x	-1%	x	28%
CCNc1oc(-c2ccc(OC)cc2)nc1S(=O)(=O)c1ccc(Br)cc1	1%	-1%	-29%	-8%
COc1ccccc1CCNC(=O)C(=O)NCC(c1ccco1)S(=O)(=O)c1ccc(C)cc1 (stereo not drawn)	x	3%	14µM*	x
CCN(c1ccccc1)S(=O)(=O)c1ccc(NC(=O)c2cc(=O)c3cc(C)cc(C)c3o2)cc1	x	-6%	26%	x
NS(=O)(=O)c1ccc(NC(=S)Nc2cc(Cl)c(Cl)cc2Cl)cc1	2%	-8%	32µM*	0%
SMILES	LmPK inh	Tb PYK inh	Sm TGR block	RE007 growth inh
O=C(/C=C/c1ccco1)Nc1ccc(Cl)c(S(=O)(=O)N2CCOCC2)c1	3%	-2%	8.9µM*	5%
CCCc1ccc(C(=O)O)cc1	x	6%	x	x
COCC(=O)N1CCc2nc(-c3ccccc3)c3c(c2C1)CO[C@@H](C)C3	-3%[11.5 µM]	x	x	x
CC(C)/C=C(/C(=O)c1ccc(Cl)cc1Cl)n1cncn1	0%	2%	35µM*	x
CN(C)c1cc(-c2ccc(Cl)c(Cl)c2)oc(=O)c1Cl	2%	2%	40µM*	7%
C(=Cc1cccnc1)c1ccncc1	x	7%	x	3%
CCC(=O)N1CCc2cc(Br)cc(S(=O)(=O)CCC(=O)NCc3ccc(F)cc3)c21	x	1%	-20%	x
O=C(c1ccc(S(=O)(=O)Cc2ccccc2Cl)c([N+](=O)[O-])c1)N1CCOCC1	0%	2%	11µM*	1%
O=C(O)c1cc(-c2ccccc2)n[nH]1	-8%	0%	-2%	x
Cc1ccc(C(=O)Nc2nnc(CC(=O)N/N=C/c3ccc(O)c(O)c3)s2)cc1	1%	4%	45µM*	x
O=C(NC(=S)NCCc1ccccc1)c1ccccc1F	-8%	-4%	40µM*	-7%
C#CCNC(=O)C1=C[C@@H](C2CCCCC2)C[C@@H](OCc2ccc(CO)cc2)O1	1%	4%	22µM*	-3%
COc1ccc(Nc2c(-c3ccc(C)o3)nc3cc(C)ccn23)cc1	x	-19%	-23%	x
CN1CCCN(S(=O)(=O)c2ccc3ccccc3c2)CC1	1%	3%	45µM*	-17%
Brc1ccc(C2Nc3cccc4cccc(c34)N2)cc1	x	-9%	x	1%
O=C1/C(=C/C=C/c2ccco2)SC(=S)N1NS(=O)(=O)c1ccccc1	4%	-13%	1.8µM*	-12%
Cc1ccc(/C=C/C(=O)Nc2ccccc2C(N)=O)o1	x	u	22µM*	x
COc1ccccc1-c1noc(CSc2nc3ccc(C)cc3[nH]2)n1	x	-5%	-5%	x
CC1CCCCN1C(=O)CCc1nnc(Cc2c[nH]c3ccccc23)o1 (stereo not drawn)	2%	-6%	35µM*	18%
O=C(COc1coc(CN2CCN(c3ccccc3F)CC2)cc1=O)NC1CCCC1	x	-8%	4%	-7%
Cc1ccc(S(=O)(=O)NC(=S)c2ccccc2)cc1	x	-6%	x	1%
CN1C(=O)CC(C)(c2ccccc2)C1=O (stereo not drawn)	x	-5%	x	x
COc1ccc(S(=O)(=O)N2CCCCCC2)cc1NC(=O)CN1C(=O)NC(C)(c2ccccc2)C1=O (stereo not drawn)	x	0%	35µM*	-7%
CCOc1ccccc1CNC(=O)c1sc2ncccc2c1-n1cccc1	x	-6%	0%	x
O=S(=O)(c1cnc(Cl)c(Cl)c1)N1CCc2ccccc21	3%	3%	4µM*	30%
O=C(O)/C=C/C(=O)Nc1ccccc1C(=O)Nc1ccccc1	-2%	u	35µM*	-3%
O=C(Nc1ccccc1C(=O)N/N=C/c1ccco1)c1ccc(F)cc1	16µM*	-1%	3%	22µM*
Cc1ccc(-n2nnc(-c3nccs3)n2)cc1	14µM*	u	-2%	u
CCN1C(=O)CC(N2CCC(C(=O)N3CCOCC3)CC2)C1=O (stereo not drawn)	-10%	2%	-6%	u
COc1ccc(C2C=C(c3ccccc3)Nc3nc(NC(=O)c4ccc(C)cc4)nn32)cc1 (stereo not drawn)	x	-14%	-6%	x

Bioassay records (PubChem BioAssay)
